# Assay results as given in PubChem BioAssay (NCATS).
# Several values for one entry are separate records, joined by “and”; a condition that tells them apart may be missing. Equal values may be shown once. Records with an inconclusive call do not appear. Entries that show only a call come without a potency. Activity calls are given as the source filed them. Unless noted, the call rests on the fitted dose curve; in most records, active means well fitted curve in the direction sought with a large enough effect; inconclusive means small, poorly fitted or top-dose-only effect, or another doubt; inactive means no such curve, though single readings can be large; an effect the other way counts as inactive or inconclusive.
# What was measured:
# [1] = target: Alpha-galactosidase A (Homo sapiens) (UniProt P06280); assay: Counterscreen for Glucocerebrosidase Inhibitors: qHTS Assay for Human alpha-Galactosidase at pH 4.5 (AID 992)
# Chain of Alpha-galactosidase A (Homo sapiens) (P06280 whole entry, looked up): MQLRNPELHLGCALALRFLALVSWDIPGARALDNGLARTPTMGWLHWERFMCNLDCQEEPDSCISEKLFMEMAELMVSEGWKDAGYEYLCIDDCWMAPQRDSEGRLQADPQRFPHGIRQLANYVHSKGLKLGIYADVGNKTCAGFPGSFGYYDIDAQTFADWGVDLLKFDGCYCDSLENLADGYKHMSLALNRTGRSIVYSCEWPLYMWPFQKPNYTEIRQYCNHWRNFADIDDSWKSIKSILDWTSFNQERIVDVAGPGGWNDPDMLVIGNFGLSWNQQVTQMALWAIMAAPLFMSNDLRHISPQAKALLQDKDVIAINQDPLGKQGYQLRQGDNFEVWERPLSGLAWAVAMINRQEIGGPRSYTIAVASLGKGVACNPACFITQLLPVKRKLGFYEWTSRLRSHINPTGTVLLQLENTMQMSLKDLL
# Method in brief: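 Steps: enzyme (2 nM final), then compound across 0.7 nM to 77 uM, then 80 uM fluorogenic galactopyranoside substrate; incubate 20 min at room temperature; quench at pH 10; measure fluorescence at 365/440 nm.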
# [2] = target: Alpha-galactosidase (Coffea arabica) (UniProt Q42656); assay: Counterscreen for Glucocerebrosidase Inhibitors: qHTS Assay for Coffee Bean alpha-Galactosidase at pH 5.9 (AID 998)
# Chain of Alpha-galactosidase (Coffea arabica) (Q42656 whole entry, looked up): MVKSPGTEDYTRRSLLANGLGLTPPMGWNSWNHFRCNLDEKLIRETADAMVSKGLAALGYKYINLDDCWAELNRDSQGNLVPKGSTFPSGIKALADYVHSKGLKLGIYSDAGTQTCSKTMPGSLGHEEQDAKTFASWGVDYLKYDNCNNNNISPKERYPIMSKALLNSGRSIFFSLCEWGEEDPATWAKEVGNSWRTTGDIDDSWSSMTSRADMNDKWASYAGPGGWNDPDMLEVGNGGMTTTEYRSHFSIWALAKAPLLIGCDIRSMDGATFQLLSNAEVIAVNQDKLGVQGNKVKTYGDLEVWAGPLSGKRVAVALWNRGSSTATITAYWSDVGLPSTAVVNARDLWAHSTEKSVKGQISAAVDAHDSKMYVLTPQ
# Method in brief: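 Enzyme 2 nM + cpd (0.7 nM–77 uM titration) + 4-MU-alpha-Gal 80 uM, pH 5.9 citrate/Tween-20, RT 20 min, NaOH/glycine stop pH 10, fluor 365/440. Normalized to no-enzyme and full-activity controls; Hill-fit AC50.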
# [3] = Validation of Assay for Modulators of Lamin A Splicing (AID 1459; active means well fitted curve in the direction sought with a large enough effect in the signal ratio; the % refers to the signal ratio;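 further: cells exposed to compound for two days before reading; ratio rise marks activators and ratio drop marks inhibitors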)
# Method in brief: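 HeLa S3 lamin A-EGFP/DsRed2 stable clone, 600 cells/well, Opti-MEM 2% FBS; compounds by pin tool; 48 hrs, 37 °C/5% CO2; Acumen 488 nm scan, objects 10-100 um; GFP/RFP intensity ratio.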
# [4] = qHTS Assay for Lipid Storage Modulators (AID 1519; calls by dose curve); settings: Drosophila S3 cells, BODIPY lipid droplet/cell ratio, laser cytometry, cells loaded with oleic acid
# Method in brief: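 Cells seeded at 5,000 per well were treated with compounds over a concentration series and loaded with oleic acid (400 uM, as added). Lipid droplet fluorescence (488 nm excitation, 500-530 nm channel) was read by laser-scanning cytometry and normalized to 20 uM Triacsin C.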
# [5] = target: DNA repair nuclease/redox regulator APEX1 (Homo sapiens) (UniProt P27695); assay: qHTS Validation Assay for Inhibitors of the Human Apurinic/apyrimidinic Endonuclease 1 (APE1) (AID 1705;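 further: TAMRA fluorescence gain over two minutes as APE1 cuts a quenched THF abasic duplex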)
# Chain of DNA repair nuclease/redox regulator APEX1 (Homo sapiens) (P27695 whole entry, looked up): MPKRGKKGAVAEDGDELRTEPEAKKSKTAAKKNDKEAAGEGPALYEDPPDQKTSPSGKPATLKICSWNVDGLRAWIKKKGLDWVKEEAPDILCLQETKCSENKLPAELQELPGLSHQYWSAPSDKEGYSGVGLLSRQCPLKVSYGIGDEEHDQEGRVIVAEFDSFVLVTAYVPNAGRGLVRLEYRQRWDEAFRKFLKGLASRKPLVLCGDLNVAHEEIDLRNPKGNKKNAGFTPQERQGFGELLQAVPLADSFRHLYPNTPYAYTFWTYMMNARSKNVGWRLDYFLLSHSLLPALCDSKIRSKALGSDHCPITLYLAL
# Method in brief: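 qHTS, 1536-well. APE1 + cpd 15 min RT → 50 nM TAMRA/BHQ-2 THF-abasic dsDNA substrate → kinetic fluorescence, 3 reads/60 s; delta(read3−read1) = reaction progress. No-enzyme buffer = negative control.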
# [6] = Counterscreen for APE1 Inhibitors: Fluorescent Dye Displacement Validation Assay (AID 1707)
# Method in brief: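 Reaction mixture of 250 nM Thiazole Orange and 50 nM double-stranded abasic-site DNA was dispensed, compounds were pin-transferred, and fluorescence was read at endpoint (480 nm ex, 540 nm em). Reduced fluorescence indicated dye displacement by DNA binding.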
# [7] = target: Endonuclease 4 (Escherichia coli (strain K12)) (UniProt P0A6C1); assay: Counterscreen for APE1 Inhibitors: qHTS Validation Assay for Inhibitors of Endonuclease IV (AID 1708)
# Method in brief: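 Read-out: fluorescence rise (ex 525/em 598 nm) from incision of a TAMRA/BHQ-2 double-stranded THF abasic-site substrate (50 nM), measured kinetically; third-minus-first read difference gave reaction progress. Enzyme 2 nM.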
# [8] = qHTS for differential inhibitors of proliferation of Plasmodium falciparum line 7G8 (AID 1815);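 further: parasite growth measured after three days of incubation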; further: potency means the concentration at half of the fitted maximal effect
# [9] = qHTS for differential inhibitors of proliferation of Plasmodium falciparum line GB4 (AID 1816); settings: Potency: Plasmodium falciparum GB4 proliferation inhibition;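 further: parasite growth measured after 72 h incubation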; further: potency means the concentration at half of the fitted maximal effect
# [10] = target: alpha-glucosidase (Oryza sativa, rice) (UniProt Q653V4); assay: Counterscreen for Glucocerebrosidase Inhibitors: qHTS Assay for Rice alpha-Glucosidase at pH 5.0 (AID 997)
# Method in brief: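 Endpoint fluorogenic assay at pH 5.0: compounds (0.7 nM to 77 uM) titrated against 4 nM rice enzyme and 400 uM 4-MU-alpha-glucoside for 20 min at room temperature; NaOH/glycine stop, read ex 365/em 440 nm, Hill-fitted AC50.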
# [11] = measured here: cell count channel max response
# [12] = measured here: lipid channel max response
Compound,outcome [1],outcome [2],outcome [3],"activity change, negative = inhibition ([4]; at 57.5 µM (top of the series))","max response [4, 11]","max response [4, 12]",Potency [5],Potency [6],Potency [7],Potency [8],Potency [9],"activity change, negative = inhibition ([4]; at 25.7 µM (top of the series))",outcome [10]
CCCN(CCC)[C@@H]1CCc2cccc(O)c2C1,inactive,inactive,inactive,-3.59% (inactive) and 3.17% (inactive) and -3.25% (inactive),0.992% and 13.8% and 35%,-2.21% and 19.9% and 27.7%,inactive,inactive,inactive,3.55 µM (active),3.16 µM (active),,
NC(N)=NOCC[C@H](N)C(=O)O,inactive,,inactive,-0.661% (inactive) and -1.31% (inactive),-2.62% and 0.126% and 38.5%,-6.68% and -0.879% and 37%,,inactive,inactive,inactive,inactive,-2.42% (inactive),
CC(N)[C@H](O)c1ccc(O)c(O)c1 (stereo not given in full),,,inactive,0.659% (inactive),1.77%,2.21%,,inactive,inactive,inactive,inactive,,
Cc1o[nH]c(=O)c1CC(N)C(=O)O (stereo not given),,,inactive,0.836% (inactive),-21.1%,-19%,,inactive,inactive,inactive,inactive,,
COC(=O)N1CCN(C(=O)Cc2ccc(Cl)c(Cl)c2)C(CN2CCCC2)C1 (stereo not given),,,inactive,0.712% (inactive),7.98%,7.35%,inactive,inactive,inactive,12.6 µM (active),10 µM (active),,
Clc1cc(I)cc(Cl)c1NC1=NCCN1,inactive,,inactive,0.0728% (inactive),-25.7%,-24.3%,inactive,inactive,,,,,
CN1CCc2cccc(Cl)c2CC1,inactive,inactive,inactive,0.882% (inactive),-8.27%,-8.1%,inactive,inactive,inactive,inactive,,,inactive
C=CCN1CC[C@]23c4c5ccc(O)c4O[C@H]2/C(=N/NC(=O)c2ccccc2)CC[C@@]3(O)[C@H]1C5,,,inactive,-1.45% (inactive),-18.8%,-20.5%,inactive,inactive,inactive,10 µM (active),8.91 µM (active),,
NC(=O)COc1c(F)cc(SCCNS(=O)(=O)c2ccccc2)cc1F,inactive,,inactive,-2.33% (inactive),1.68%,-0.0137%,inactive,inactive,inactive,inactive,inactive,,
CC(C)NP(=O)(NC(C)C)OP(=O)(NC(C)C)NC(C)C,inactive,,inactive,2% (inactive),-5.61%,-4.03%,inactive,inactive,inactive,,,,
CC(N)Cc1c[nH]c2ccc(O)cc12 (stereo not given),,,inactive,-0.0169% (inactive),8.43%,9.94%,inactive,inactive,inactive,inactive,inactive,,
CN(C(=O)Cc1ccc(Cl)c(Cl)c1)C(CN1CCCC1)c1cccc(OCC(=O)O)c1 (stereo not given),,,inactive,,,,inactive,inactive,inactive,,,,
c1ccc2cc(CC3=NCCN3)ccc2c1,inactive,,inactive,1.13% (inactive),29%,31.2%,,inactive,inactive,,10 µM (active),,
NCCCP(=O)(O)O,inactive,inactive,inactive,,,,inactive,inactive,inactive,inactive,inactive,,
CCCN(CCC)CCc1ccc(O)c(O)c1,inactive,,inactive,-0.321% (inactive),-7.51%,-5.97%,,inactive,inactive,12.6 µM (active),10 µM (active),,
N[C@@H](Cn1oc(=O)[nH]c1=O)C(=O)O,inactive,,inactive,,,,inactive,inactive,inactive,inactive,inactive,,inactive
OCc1cnc[nH]1,inactive,,inactive,,,,inactive,inactive,inactive,,7.94 µM (active),,
Cc1sc2ccccc2c1CC1=NCCN1,inactive,,inactive,,,,inactive,inactive,inactive,,14.1 µM (active),,inactive
COc1ccc2[nH]c3c(c2c1)CCNC3,inactive,inactive,inactive,-0.655% (inactive),-42.9%,-46.2%,,inactive,inactive,inactive,,,
Ic1ccccc1CNC1C2CCN(CC2)C1C(c1ccccc1)c1ccccc1 (stereo not given),,,inactive,,,,inactive,inactive,inactive,7.08 µM (active),5.01 µM (active),,
COc1cc(CC(C)N)c(OC)cc1I (stereo not given),,,inactive,,,,inactive,inactive,,10 µM (active),6.31 µM (active),,
COc1ccc(CNC(=O)/C=C/c2ccc3[nH]cc(CCN(C)C)c3c2)cc1,,,inactive,-4.95% (inactive),-78.1%,-80.1%,,inactive,,11.2 µM (active),11.2 µM (active),,
NC(C(=O)O)c1cc(=O)[nH]o1 (stereo not given),,,inactive,,,,inactive,inactive,inactive,inactive,inactive,,
O=c1c2ccccc2[se]n1-c1ccccc1,inactive,,inactive,,,,inactive,inactive,inactive,14.1 µM (active),14.1 µM (active),,
